Measured values: PubChem BioAssay AID463190 (Sanford-Burnham Center for Chemical Genomics, 2010)
Among all 330,000 compounds or so, about 7,300 (2.2%) were called active.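 The calls were made as follows: active = inhibition of at least 40%; inactive = the rest.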 The sample as a whole holds a higher share of actives than the screen did.

assay: growth inhibitors of tim10-1 mutant yeast, primary screen, luminescence, uHTS (AID 463190);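 also: mutant grown at 25 °C; 0% = DMSO wells with yeast and 100% = wells holding no yeast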; details: S. cerevisiae tim10-1 ts strain growth, BacTiter-Glo, 24 h; at 20 µM; active compounds read high

Row | SMILES | inhibition
1 | C/C(=N\NC(=S)NCc1ccccc1)c1ccc(Cl)cc1 | 22.9% (inactive)
2 | O=C(CCc1ccccc1F)N1CCN(c2ccccc2)CC1 | 6.47% (inactive)
3 | COc1ccc(S(=O)(=O)NCCCc2ccccc2)cc1 | 19.3% (inactive)
4 | O=C(O)CSCc1ccc(C(=O)O)o1 | 3.55% (inactive)
5 | O=C(Cn1cnc2c(OCc3ccccc3)ncnc21)NCc1nc2ccccc2[nH]1 | -4.29% (inactive)
6 | Cc1ccc(Nc2nc(-c3ccc(O)cc3O)cs2)nc1 | 43.9% (active)
7 | COc1ccc(NC(=O)/C(C#N)=C\c2cc(OC)c(OCc3ccc(C(=O)O)cc3)cc2Br)cc1 | 26.4% (inactive)
8 | COc1ccc(-c2ccc3nnc(SCC(=O)Nc4ccc(NC(C)=O)cc4)n3n2)cc1 | -13% (inactive)
9 | Cc1cccc(C2=N/C(=C/c3cccs3)C(=O)O2)c1 | 31.5% (inactive)
10 | Nc1nc(-c2sc3nc4c(cc3c2N)CCCC4)nc(N2CCOCC2)n1 | 27.8% (inactive)
11 | Cc1ccccc1/C=C\c1nc(O)c([N+](=O)[O-])c(=O)[nH]1 | -8.34% (inactive)
12 | CN(C)CCCN(C(=O)c1ccc(S(=O)(=O)N2CCCc3ccccc32)cc1)c1nc2ccc(F)cc2s1 | 52.8% (active)
13 | O=C(/C=C/c1ccc(Cl)cc1Cl)NCc1ccco1 | 41.9% (active)
14 | CCN(CC)S(=O)(=O)c1cc(C(=O)Nc2cc(S(=O)(=O)N3CCOCC3)ccc2N2CCCC2)ccc1F | 3.43% (inactive)
15 | O=C(NCc1ccc(Cl)cc1)NCc1ccc(Cl)cc1 | -35.2% (inactive)
16 | N#Cc1cccc(NC(=O)C2CCCN(C(=O)c3ccc(Cl)cc3)C2)c1 (configuration not stated) | 7.79% (inactive)
17 | CCOc1cc2c(Cl)ncnc2c(OCC)c1OCC | 19.3% (inactive)
18 | O=C(Nc1cccc(F)c1)c1coc(=O)c(Br)c1 | 18.9% (inactive)
19 | O=C(NCCCN1CCOCC1)c1ccc(N2CCCC2)c([N+](=O)[O-])c1 | -9.34% (inactive)
20 | CC(C)c1ccc(S(=O)(=O)N2CCN(C(C)C(=O)NC3CCCC3)CC2)cc1 (configuration not stated) | 13.4% (inactive)
21 | COc1ccc(NC(C)=O)cc1NC(=O)CN1CCN(C2c3ccccc3-c3ccccc32)CC1 | 41.6% (active)

Row | SMILES | inhibition
22 | CCn1c(SCC(=O)Nc2cc(C)c(Cl)cc2OC)nnc1-c1ccco1 | 14% (inactive)
23 | CC(C)(C)c1ccc(C(=O)NCc2nnc(SCC(=O)N3CCCc4ccccc43)n2-c2ccccc2)cc1 | 1.45% (inactive)
24 | CCNC(=S)N1CCN(CCN=CC2=C(O)CC(C)(C)CC2=O)CC1 | -11.3% (inactive)
25 | Cc1ccc(OC(=O)c2c(C)nn(-c3ccccc3)c2C)cc1 | 25.6% (inactive)
26 | CC(C)CNS(=O)(=O)c1ccc(CCC(=O)NCc2ccc(Cl)cc2)cc1 | 8.22% (inactive)
27 | CCC(=O)Nc1ccc(S(=O)(=O)Nc2c(NC)c3ccccc3oc2=O)cc1 | 27% (inactive)
28 | CCc1nc2ccc(C(=O)N3CCN(c4cccc(Cl)c4)CC3)cc2nc1CC | 52.2% (active)
29 | CCCCNC(=O)Cn1nc(C)c(S(=O)(=O)N2CCOCC2)c1C | -10.1% (inactive)
30 | Cc1oc(CC(C)C)c(CN2CCCC2)c1C(=O)O | 3.08% (inactive)
31 | Fc1ccc(/C=N/Nc2nc(-c3cccnc3)nc3ccccc23)cc1 | 43.3% (active)
32 | COc1ccc(C(=O)N2CCC(C(=O)Nc3cccc(C)c3)CC2)cc1OC | -7.58% (inactive)
33 | CCOC(=O)C1CCN(C(=O)C2CCCN(S(=O)(=O)c3ccc(OC)c(Cl)c3)C2)CC1 (configuration not stated) | -9.18% (inactive)
34 | Cc1cc(C(C)(C)C)n2nc(C)c(-c3ccccc3)c2n1 | 8.46% (inactive)
35 | C[C@H](CO)N1C[C@H](C)[C@@H](CN(C)C(=O)Nc2ccc3c(c2)OCO3)Oc2c(cccc2N(C)C)C1=O | 12.3% (inactive)
36 | COc1ccccc1C(=O)NCC(=O)OCC(=O)NNC(=O)c1ccc(Br)cc1 | -10.1% (inactive)
37 | CCCc1nc2c(c(=O)c3ccccc3n2C)c(=O)n1C1CCCCCC1 | 43.1% (active)
38 | O=C(N/N=C/c1ccc([N+](=O)[O-])cc1)C(=O)N1CCCC1 | 17.3% (inactive)
39 | COc1ccc(NC(=O)COC(=O)CNC(=O)C2CCCCC2)cc1 | 4.06% (inactive)
40 | CC1CCCCN1C(=S)NCc1ccccc1 (configuration not stated) | -0.074% (inactive)
41 | CC1=C(/C=C/C(C)=C/C=C/C(C)=C/C=C/C=C(C)/C=C/C=C(C)/C=C/C2=C(C)CCCC2(C)C)C(C)(C)CCC1 | 10.6% (inactive)
42 | NS(=O)(=O)c1ccc(CCNC(=O)c2ccc([N+](=O)[O-])cc2[N+](=O)[O-])cc1 | 2.98% (inactive)

Row | SMILES | inhibition
43 | CCC(C(=O)OCC(=O)Nc1c(Cl)cc(Cl)cc1Cl)c1ccccc1 (configuration not stated) | 39.5% (inactive)
44 | CCOc1ccc2nc(N3CCCN(C(=O)Nc4ccccc4C)CC3)c(C#N)cc2c1 | 42.1% (active)
45 | CC(=O)c1ccc(NC(=S)NC(=O)CC(C)C)cc1 | 14.6% (inactive)
46 | NC(=O)c1sc2nc3c(c(-c4ccccc4)c2c1N)CCC3 | 41.3% (active)
47 | Cc1ccc(-c2csc(-c3cc(C)on3)n2)cc1 | 11.2% (inactive)
48 | CCCCNC(=O)C(C)N(CCN(C)C)C(=O)CCCN1C(=O)NC(c2ccc(Cl)cc2)C(C(=O)OCc2ccccc2)=C1C (configuration not stated) | 6.33% (inactive)
49 | O=c1c2cc(-c3ccccc3)sc2nc2n1N=C(c1cccs1)CS2 | 20.5% (inactive)
50 | CN(C(=O)CC1C(=O)NCCN1Cc1ccc2ccccc2c1)C1CCOCC1 (configuration not stated) | 29.6% (inactive)
51 | CN(C(=O)CC(NC(=O)c1ccccc1)(c1ccccc1)c1ccccc1)c1ccccc1 | 41.7% (active)
52 | Cc1cccc(N(C)C(=O)CN2C(=O)COc3ccc(S(=O)(=O)N4CCCCCC4)cc32)c1 | 25.2% (inactive)
53 | CCC1(CC)NC(=O)N(Cc2nc3ccccc3s2)C1=O | 9.64% (inactive)
54 | CSc1cc(C)n(-c2ccccc2C)c(=S)c1C(C)=O | -13.6% (inactive)
55 | CCn1c(=O)c([N+](=O)[O-])c(NCc2ccc3c(c2)OCO3)c2ccccc21 | 2.3% (inactive)
56 | CCCCN=C1N/C(=C\c2ccco2)C(=O)N1c1ccccc1 | 28% (inactive)
57 | COc1ccc(C(=O)Nc2ccccc2C(=O)N/N=C/c2ccccc2OC)cc1 | 66.7% (active)
58 | O=C(Nc1ccc(Cl)cc1)Nc1nnc(/C=C/c2ccccc2)s1 | 5.19% (inactive)
59 | COc1ccc(CCNc2nc(C)cc(C)n2)cc1OC | -4.02% (inactive)
60 | COC(=O)c1cc2c(N)c(C(=O)c3ccc(Cl)cc3)sc2nc1C(OC)OC | 10.6% (inactive)
61 | COc1cc(N=Cc2c(O)[nH]c3ccccc23)cc(OC)c1OC | 44% (active)
62 | CN=c1scc(-c2cc(OC)ccc2OC)n1/N=C/c1c(C)[nH]c2ccccc12 | 46% (active)
